Source: PubChem
TIM10 inh – growth inhibitors of isogenic TIM10 control yeast, primary screen, counter-screen for tim10-1 yeast inhibitor project, luminescence, uHTS | S. cerevisiae TIM10 strain growth, BacTiter-Glo luminescence, 24 h | actives 1.4% (n = 330,000) | inhibition, % at 10 µM;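 active = inhibition of 40% or more at the single tested concentration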;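 note: wild-type TIM10 isogenic control strain grown at permissive 25 °C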
tim10-1 inh – growth inhibitors of tim10-1 mutant yeast, primary screen, luminescence, uHTS; S. cerevisiae tim10-1 ts strain growth, BacTiter-Glo, 24 h; inhibition, % at 20 µM; actives 2.2% (n = 330,000);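 active = inhibition of at least 40%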;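 note: mutant grown at 25 °C; 0% = DMSO wells with yeast and 100% = wells holding no yeast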
SKKanGAS inh – S. pyogenes SKKanGAS growth inhibitors in kanamycin, primary screen, streptokinase expression inhibitor project, SKKanGAS strain, BacTiter-Glo luminescence. 6 h. inhibition, % at 7.5 µM. actives 1.3% (n = 300,000);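 active = mean replicate score, as percent of positive control median, at least 50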;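 note: strain carries kanamycin resistance gene driven by streptokinase promoter and grows in 40 µg/ml kanamycin; loss of luminescence reflects streptokinase promoter inhibition or plain growth inhibition; 0% = median of DMSO wells and 100% = positive control at its reference dose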
NLRP3 yeast inh – NALP3 inflammasome inhibitors in reconstituted yeast, primary screen, luminescence, uHTS. Yeast reconstituted NLRP3/ASC/caspase-1, beta-gal luminescence, 24 h. inhibition, % at 10 µM. actives 0.39% (n = 330,000);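 active = inhibition of 50% or more; inactive = inhibition below 50%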;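 note: plate controls were induced DMSO wells for no effect and uninduced yeast grown without galactose for full effect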
tim23-1 inh – growth inhibitors of tim23-1 mutant yeast, primary screen, luminescence, uHTS; S. cerevisiae tim23-1 growth, BacTiter-Glo luminescence, 24 h; inhibition, % at 20 µM; actives 1.3% (n = 330,000);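 active = growth inhibition of the mutant yeast at or above 50%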;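 note: temperature-sensitive mutant grown at 25 °C; plate controls were DMSO-treated mutant yeast for no effect and medium wells lacking yeast for full effect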
tim23-1 confirm – tim23-1 mutant yeast growth inhibitors, confirmation, luminescence, single concentration; actives 83% (n = 4,400); shares compounds with tim23-1 inh; inhibition, % at 20 µM; S. cerevisiae tim23-1 growth, BacTiter-Glo luminescence, 24 h; AID 463218, 2010;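 active = inhibition above about 39% in either of two replicate wells at 20 µM, limit read from the data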;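 note: temperature-sensitive tim23-1 mutant grown at 25 °C; 0% = DMSO wells with yeast and 100% = medium wells without yeast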
* hit, by the source's call; · = no result shown; ! = a repeat was not active. Shown are actives, neighbours in structure and some others; about 4.6% of the full set was active somewhere.

SMILES	TIM10 inh	tim10-1 inh	SKKanGAS inh	NLRP3 yeast inh	tim23-1 inh	tim23-1 confirm
COc1cccc(C(=O)O/N=C(\N)c2ccccn2)c1OC	-5	39	0	-6	4	·
Cc1ccc(S(=O)(=O)NCC(=O)OCC(=O)c2ccc(Cl)s2)cc1	8	0	6	6	27	·
Cc1cnc(NC(=O)c2cc3c(s2)CCCC3)s1	28	26	20	35	55*	47*
COc1ccc(S(N)(=O)=O)cc1C(=O)NNC(=O)C1COc2ccccc2O1 (centres undefined)	-7	4	·	1	9	·
CC1(c2ccc(Cl)cc2Cl)NC(=O)N(CC(=O)Nc2ccc3[nH]c(=O)[nH]c3c2)C1=O (centres undefined)	-7	0	1	18	15	·
CCC(=O)Nc1ccc(/C=C(\C(C)=O)C(=O)c2ccccc2)cc1	35	38	3	-10	35	·
CN(CCOc1ccccc1)CCOc1ccccc1	-15	10	10	15	9	·
CCCC(=O)NC(c1ccccc1)c1ccc2cccnc2c1O (centres undefined)	-8	26	22	11	58*	60*
O=c1oc(-c2ccccc2[N+](=O)[O-])nc2ccccc12	14	32	3	0	55*	51*
COc1ccc(Cn2c(C)nc([N+](=O)[O-])c2SCC(=O)O)cc1[N+](=O)[O-]	-10	3	26	23	55*	4
COc1cccc(CNc2ccc([N+](=O)[O-])cc2Cl)c1O	13	36	22	36	58*	65*
O=C(O)c1ccc(CN2C(=O)c3ccc(Oc4ccc([N+](=O)[O-])cc4)cc3C2=O)cc1	-2	-17	-7	18	1	·
O=C1OCCC1Sc1nc2ccccc2c(=O)n1Cc1ccc(F)cc1 (centres undefined)	26	33	4	7	50*	23
CCOc1ccccc1N1CCN(C(=S)NCc2ccc(Cl)cc2)CC1	35	39	-2	9	55*	46*
CN(C)S(=O)(=O)N1CCC(Oc2cccc(C(=O)N3CCSCC3)c2)CC1	11	1	-1	1	34	·
COc1cc(C(=O)NCCC(=O)NC2CCCCCCC2)cc(OC)c1OC	7	10	-2	3	56*	14
COC(=O)c1ccccc1NC(=O)CSc1n[nH]c(-c2ccco2)n1	0	14	-2	23	30	·
COc1ccc(C(CNC(=O)c2ccc(S(=O)(=O)N3CC(C)CC(C)C3)cc2)N(C)C)cc1 (centres undefined)	2	-4	·	13	12	·
N#Cc1ccc(C(=O)CN2CCN(c3ccccc3)CC2)cc1	-4	-3	1	16	5	·
CC(C)(C)C(=O)Nc1nc(-c2ccc3c(c2)OCO3)cs1	31	30	-6	8	55*	50*
C=CCCCCCCCCC(=O)NNC1CC(=O)N(c2ccccc2)C1=O (centres undefined)	13	24	-4	17	16	·
O=C(Nc1ccc(S(=O)(=O)N2CCCC2)cc1)c1ccc([N+](=O)[O-])o1	35	19	·	1	52*	34*
O=C(CCNS(=O)(=O)c1ccc(Cl)cc1)Nc1ccncc1	-16	14	-5	7	10	·
CCc1ccc(NC(=O)c2ccc3nc(N)sc3c2)cc1	-19	7	15	28	54*	31
COC(=O)Nc1ccc2c(c1)Nc1ccccc1CC2	6	32	-5	12	66*	42*
SMILES	TIM10 inh	tim10-1 inh	SKKanGAS inh	NLRP3 yeast inh	tim23-1 inh	tim23-1 confirm
CCc1ccc(OCC(=O)N/N=C(\C)c2ccc3c(c2)OCCO3)cc1	13	23	-3	38	44	·
Cc1nc(-c2ccccc2)sc1C(N)=O	6	17	-1	18	96*	7
CCC1CCCCN1S(=O)(=O)c1ccc(NC(=O)c2ccncc2)cc1 (centres undefined)	24	32	-4	-5	79*	30
CCC[C@@H](CN[C@@H](CNC)C(C)C)NCCCCc1ccccc1	3	-6	4	20	-11	·
CCCc1ccc(S(=O)(=O)N/N=C(/C)c2ccc3c(c2)OCO3)cc1	14	35	17	20	53*	48*
O=C(O)c1cc(-c2ccc(Cl)c(Cl)c2)n(-c2ccc(F)cc2)n1	12	0	-13	-2	21	·
